Source: PubChem BioAssay
ADAM17 inh = ADAM17 inhibitors, primary screen, biochemical, QFRET; Disintegrin and metalloproteinase domain-containing protein 17 (Homo sapiens), P78536; recombinant ADAM17, EDANS/DABCYL FRET peptide cleavage; inhibition, % at 6.95 µM; hit rate 0.83% among 370,000; AID 720648, 2013;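 active means inhibition above the mean of compounds lying between control limits plus 3 SD, set per campaign, cut at about 8.5% in these data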;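 further: 0% = DMSO-only wells as the low control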
PLCg1 inh = PLC-gamma1 enzyme inhibitors, primary screen, biochemical, fluorescence, purified enzyme; inhibition, % at 12.2 µM; hit rate 0.84% among 370,000; fluorogenic substrate; in the data active means inhibition above about 9.5%
PLCb3 inh = human PLC-beta3 inhibitors, primary screen, biochemical, fluorescence; 1-phosphatidylinositol 4,5-bisphosphate phosphodiesterase beta-3 (Homo sapiens), Q01970; AID 720704, 2013; hit rate 0.18% among 370,000; Purified PLC-beta3, fluorogenic substrate; inhibition, % at 12.2 µM; in the data active means inhibition above about 11%;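 further: 0% = median of compound wells on plate and 100% = full blocker control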
Target sequence (Q01970 whole entry, looked up): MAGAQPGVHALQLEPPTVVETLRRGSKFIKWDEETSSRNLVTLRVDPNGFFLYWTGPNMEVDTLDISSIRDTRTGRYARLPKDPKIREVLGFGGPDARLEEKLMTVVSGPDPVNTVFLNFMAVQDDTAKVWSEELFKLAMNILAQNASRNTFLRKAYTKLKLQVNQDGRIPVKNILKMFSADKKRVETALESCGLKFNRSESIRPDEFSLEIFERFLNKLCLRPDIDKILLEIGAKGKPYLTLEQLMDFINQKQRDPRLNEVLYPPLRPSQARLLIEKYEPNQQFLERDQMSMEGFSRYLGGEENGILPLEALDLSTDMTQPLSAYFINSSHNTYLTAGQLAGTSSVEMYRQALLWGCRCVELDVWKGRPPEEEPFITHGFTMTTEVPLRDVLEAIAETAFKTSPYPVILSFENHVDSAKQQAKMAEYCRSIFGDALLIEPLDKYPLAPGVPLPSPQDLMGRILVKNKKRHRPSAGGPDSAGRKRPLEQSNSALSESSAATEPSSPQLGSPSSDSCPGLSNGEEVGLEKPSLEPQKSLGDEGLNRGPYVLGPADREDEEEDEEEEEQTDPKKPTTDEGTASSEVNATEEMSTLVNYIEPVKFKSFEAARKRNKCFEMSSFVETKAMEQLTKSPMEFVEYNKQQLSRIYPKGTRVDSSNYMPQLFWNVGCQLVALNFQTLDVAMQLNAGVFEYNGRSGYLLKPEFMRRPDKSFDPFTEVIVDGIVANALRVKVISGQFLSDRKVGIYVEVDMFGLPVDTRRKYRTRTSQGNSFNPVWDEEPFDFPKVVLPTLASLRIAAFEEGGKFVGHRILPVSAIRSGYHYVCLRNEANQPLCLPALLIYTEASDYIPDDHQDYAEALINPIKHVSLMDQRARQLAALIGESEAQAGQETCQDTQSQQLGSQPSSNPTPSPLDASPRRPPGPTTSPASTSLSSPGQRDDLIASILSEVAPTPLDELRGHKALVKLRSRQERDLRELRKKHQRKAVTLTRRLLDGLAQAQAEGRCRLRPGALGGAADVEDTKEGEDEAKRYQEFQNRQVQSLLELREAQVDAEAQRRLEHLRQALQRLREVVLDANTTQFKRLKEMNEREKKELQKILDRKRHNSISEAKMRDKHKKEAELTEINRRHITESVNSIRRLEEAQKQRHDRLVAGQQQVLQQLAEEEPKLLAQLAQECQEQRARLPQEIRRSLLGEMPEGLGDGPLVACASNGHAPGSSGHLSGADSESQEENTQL
KLK7 zymogen act = proKLK7 zymogen activators, primary screen, biochemical, fluorescence intensity. Kallikrein-7 (Homo sapiens), P49862. purified proKLK7, EDANS-DABCYL substrate fluorescence; 100% is mature enzyme control, 0% vehicle. activation, % at 7 µM. hit rate 0.9% among 370,000. AID 652039, 2013;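 active means activation above the mean of all tested compounds plus 3 SD, computed per campaign excluding outliers beyond control limits, cut at about 13% in these data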
ADAM10 inh = human ADAM10 inhibitors, primary screen, biochemical, QFRET, HTS; hit rate 0.62% among 370,000; inhibition, % at 7 µM; recombinant ADAM10, EDANS/DABCYL FRET peptide cleavage, 3 h; AID 720582, 2013; Disintegrin and metalloproteinase domain-containing protein 10 (Homo sapiens), O14672;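 active means inhibition above a per-campaign cutoff equal to the mean of compounds falling between control-based bounds plus 3 SD, cut at about 20% in these data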;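 further: 0% = DMSO wells while the 100% control is not disclosed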
ADAM10 counter = ADAM10 inhibitors, counter-screen for ADAM17 exosite inhibitor project, biochemical, FRET, human ADAM10. recombinant ADAM10, EDANS/DABCYL FRET peptide cleavage, 3 h. AID 743256, 2014. hit rate 47% among 2,900. inhibition, % at 6.95 µM. shares compounds with ADAM17 inh;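 active means mean inhibition over the triplicate runs exceeds the activity threshold set in the earlier primary screen, cut at about 20% in these data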;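 further: 0% = DMSO wells and 100% = marimastat wells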
ADAM17 confirm = ADAM17 inhibitors, hit retest, confirmation, biochemical, QFRET peptide cleavage; shares compounds with ADAM17 inh; recombinant ADAM17, EDANS/DABCYL QFRET peptide cleavage; inhibition, % at 6.95 µM; hit rate 65% among 2,900; AID 743257, 2014;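 active means mean inhibition across replicates above the hit cutoff set in the primary screen, cut at about 8.5% in these data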;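 further: 0% = DMSO wells and 100% = marimastat wells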
An asterisk follows results filed as active; i = inactive; nt = not tested or not shown. In the library only some 2.9% were active in any assay of this set; here they are far more common.

SMILES	ADAM17 inh	PLCg1 inh	PLCb3 inh	KLK7 zymogen act	ADAM10 inh	ADAM10 counter	ADAM17 confirm
COc1nc(NCc2ccco2)nc(N2CCC(C)CC2)n1	0	2	3	0	4	nt	nt
CC1=C(C(=O)Nc2ccccc2)C(c2cccc([N+](=O)[O-])c2)Nc2nc3ccccc3n21 (stereo unspecified)	8.8*	7	3	0	11	-2	1
O=C(COC(=O)/C=C/c1ccc(F)cc1)NC1CCCC1	4	-2	-9	0	-13	nt	nt
O=C(COC(=O)CCc1ccc(S(=O)(=O)N2CCCCC2)cc1)Nc1cccc2ccccc12	13*	3	8	1	18	26*	12*
COc1ccc(N2C(=O)CC(NCC#N)C2=O)cc1 (stereo unspecified)	1	1	-5	0	-3	nt	nt
CSc1nc2n(n1)C(c1cccs1)C1=C(CCCC1=O)N2 (stereo unspecified)	-35	-80	-129	-20	-102	nt	nt
O=C(c1[nH]c(C(F)(F)F)nc1-c1ccccc1)N1CCC(Cc2ccccc2)CC1	12*	3	2	0	6	8	7
CC(C)(C)OC(=O)N(Cc1ccccc1)Cc1ccccc1OCc1cccc(NC(=O)C2CC2)c1	9.5*	4	-2	0	9	20*	18*
Brc1ccc(-c2nc3ncccn3c2NC2CCCCC2)o1	-5	-251	-298	1	-12	nt	nt
COc1ccc(CNC(=O)C/C(C)=N/NC(=O)Cc2ccc(OC)c(OC)c2)cc1	9.9*	5	5	0	18	-5	2
O=C(Cc1noc2ccccc12)NNC(=S)Nc1ccc(Cl)cc1	12*	8	-4	0	14	3	1
Cc1ccc(C(C)C)cc1-n1nnc(-c2cccc(Cc3ccc4ccccc4c3)c2)c1C(C)O (stereo unspecified)	18*	6	6	0	16	31*	18*
CC(=O)c1c(N2CCN(C)CC2)nc(=S)n(Cc2ccccc2)c1C	0	1	-1	0	-2	nt	nt
COc1cc(Cl)c(S(=O)(=O)NCCCN2CCOCC2)cc1Cl	-6	0	-1	0	-3	nt	nt
CCOC(=S)SCC(=O)N1CCc2ccccc2C1C1C(=O)CC(C)(C)CC1=O (stereo unspecified)	-4	-2	-1	0	0	nt	nt
COc1ccc(-c2csc(NC(=O)C3COc4ccccc4O3)n2)cc1OC (stereo unspecified)	8.9*	4	-1	0	11	15	10*
O=C(NCCC(c1ccccc1)c1ccccc1)c1cnccn1	0	1	-1	0	6	nt	nt
COc1cccc(C(O)c2ncc(-c3cccc(C(F)(F)F)c3)[nH]2)c1 (stereo unspecified)	10*	1	10	1	-3	14	9.8*
CCOC(=O)c1c(NC(=O)Cn2nc(C(F)F)cc2C(F)F)sc(C)c1C	9.1*	3	0	1	18	18	12*
Cc1ccc(SCc2cc(=O)[nH]c(SCC(=O)Nc3cc(Cl)ccc3Cl)n2)cc1	-1	1	5	0	1	nt	nt
Cc1onc(-c2ccccc2)c1CNC(=O)Nc1ccc(C(F)(F)F)cc1	9.1*	3	-5	0	18	27*	16*
CC(C)Cn1c(N)c(C(=O)NCC2CCCO2)c2nc3ccccc3nc21 (stereo unspecified)	i	i	i	-28	i	nt	nt
COc1ccc(S(=O)(=O)N2CCOC23CCN(S(=O)(=O)c2cc(C)ccc2OC)CC3)cc1	-3	6	-1	1	-11	nt	nt
O=C(C1CCC(CNc2c(N3CCCCC3)c(=O)c2=O)CC1)N1CCCCC1 (stereo unspecified)	0	-3	-1	0	-5	nt	nt
CN1CCOCCOc2ccccc2OCCOCC1	2	9	6	0	16	nt	nt
SMILES	ADAM17 inh	PLCg1 inh	PLCb3 inh	KLK7 zymogen act	ADAM10 inh	ADAM10 counter	ADAM17 confirm
O=C(CN1CCN(CC(=O)c2ccc(F)cc2)CC1)Nc1ccccc1Cl	1	-6	-5	0	-3	nt	nt
C=CCC[C@H](Cc1ccc(F)cc1)C(=O)O[C@H](CNC(=O)[C@@H](CC=C)CC(=O)N(CCO)Cc1ccccc1)c1ccccc1	11*	0	1	1	14	45*	22*
O=[N+]([O-])c1cccc(-c2ccn[nH]2)c1	0	3	-2	1	2	nt	nt
CN(Cc1ccc2nsnc2c1)C(=O)C1CCC(=O)N(CCc2ccccc2)C1 (stereo unspecified)	-5	-2	-4	0	-15	nt	nt
CC(C)N(NC(=O)c1cccc2ccccc12)C(C)C	-1	0	3	0	1	nt	nt
Cn1c(=O)c2c(nc3n2CC(COc2ccc(Cl)cc2)O3)n(C)c1=O (stereo unspecified)	-1	-2	1	0	-5	nt	nt
Cc1nc(-c2cccs2)sc1C(=O)O	-39	-32	-47	1	-118	nt	nt
NC(=O)CNCCC(c1ccccc1)c1ccccc1	9.8*	5	4	0	11	-2	0
COc1ccc(-c2cncc3nccn23)cc1OC	-25	-121	-156	1	-127	nt	nt
C[C@H](CO)N1C[C@H](C)[C@@H](CN(C)Cc2ccc(C(=O)O)cc2)OCCCC[C@H](C)Oc2ccc(NC(=O)CCC(F)(F)F)cc2C1=O	-3	0	0	0	-5	nt	nt
O=C(CSc1nnc(-c2ccccc2)n1-c1ccccc1)NN=C/C=C\c1ccccc1[N+](=O)[O-]	8.8*	8	4	1	14	30*	16*
COc1ccc(CNS(=O)(=O)/C=C/c2ccc(OC)cc2CNC(=O)OC(C)(C)C)cc1	9.4*	0	4	0	11	23*	9.7*
Oc1ccccc1-c1cc(-c2ccccc2Cl)[nH]n1	9.5*	-3	-1	-1	14	24*	12*
Cc1c(NP(=O)(c2ccc(Br)cc2)c2ccc(Br)cc2)c(=O)n(-c2ccccc2)n1C	-2	1	1	0	1	nt	nt
Cc1cccc(C)c1N=Nc1c(C)cc(O)cc1C	9.9*	6	0	0	19	45*	20*
CCc1ccc(C(O)c2ncc(-c3cccc(C(F)(F)F)c3)[nH]2)cc1 (stereo unspecified)	11*	5	1	0	9	21*	11*
Cc1cc(C)cc(NC(=O)c2ccc(Cn3nc(C)c(Cl)c3C)o2)c1	9.8*	-2	1	0	7	21*	9.5*
